Shown is part of a subset that was picked to be rich in hits.
HT1080-NT tox – kills 2HG-producing HT-1080-NT fibrosarcoma cells | HT-1080-NT fibrosarcoma viability, CellTiter-Glo ATP luminescence, 48 h | Potency, µM (top dose mostly 46.1 µM), hits mostly cytotoxic | 360,000 tested, 1.6% active;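 also: NT is the 2HG producing partner of a matched IDH1 knockdown line; nearly all actives have a fitted effect of over 55% in size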
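Compounds were tested in concentration-response format on HT-1080-NT cells for 48 hours at 37 degrees C. Cell viability came from CellTiter-Glo luminescence; curves were classified by r2, response magnitude and activity.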
IL-1B inflam inh – inflammasome signaling inhibition, IL-1 beta readout. THP-1 LPS/ATP IL-1B secretion, AlphaLISA, 16 h; stronger effect = lower value. activity change, % at 57.5 µM. 360,000 tested, 4.7% active. AID 743279; in the data active = activity change below about -50%; inconclusive = mostly about -30% to -49%
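THP-1 cells pretreated 1 hr with compounds (up to 57.5 uM final), then stimulated with LPS (250 ng/mL final) plus ATP (1.25 mM final); secreted IL-1B measured by AlphaLISA after 16 hr, decreased signal indicating inhibition.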
HT1080 IDH1KD tx – HT-1080 IDH1 knockdown cell toxicity (counter line) | HT-1080 IDH1 knockdown viability, ATP luminescence, 48 h | Potency, µM (top dose mostly 46.1 µM), usual class: cytotoxic | 360,000 tested, 2% active | AID 686971
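Using the IDH1-knockdown HT-1080 line run in the same batch and compound series as the NT line, viability after 48 h at 37 °C was determined by CellTiter-Glo luminescence and expressed as % activity.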
ALOX12 inh – inhibitors of human 12S-lipoxygenase ALOX12; 580,000 tested, 1.1% active; Potency, µM (top dose mostly 108 µM), most hits filed as inhibitors; purified 12hLO, xylenol orange hydroperoxide absorbance; P18054; AID 1671190
Target sequence (P18054 whole entry, looked up): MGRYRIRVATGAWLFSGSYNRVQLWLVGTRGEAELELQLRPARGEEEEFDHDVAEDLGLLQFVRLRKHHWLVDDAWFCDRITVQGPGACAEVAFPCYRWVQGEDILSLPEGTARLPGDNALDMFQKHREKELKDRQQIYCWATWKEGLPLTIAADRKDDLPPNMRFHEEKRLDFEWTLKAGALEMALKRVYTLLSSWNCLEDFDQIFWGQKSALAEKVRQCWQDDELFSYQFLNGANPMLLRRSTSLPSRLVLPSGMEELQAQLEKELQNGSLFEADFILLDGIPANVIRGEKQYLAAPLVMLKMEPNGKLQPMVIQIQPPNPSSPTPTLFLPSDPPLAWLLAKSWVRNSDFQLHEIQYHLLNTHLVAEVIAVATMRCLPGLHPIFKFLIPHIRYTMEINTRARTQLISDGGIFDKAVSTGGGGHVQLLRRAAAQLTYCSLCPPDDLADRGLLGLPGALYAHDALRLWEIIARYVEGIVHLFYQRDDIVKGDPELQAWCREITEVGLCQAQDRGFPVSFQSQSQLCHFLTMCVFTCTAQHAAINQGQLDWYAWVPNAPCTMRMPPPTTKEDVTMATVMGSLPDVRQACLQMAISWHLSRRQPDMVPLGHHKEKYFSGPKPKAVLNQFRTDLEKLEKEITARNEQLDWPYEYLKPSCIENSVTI
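Purified human 12hLO at 150 nM in 25 mM Hepes, 0.01% Triton X-100, pH 7.0, preincubated 15 min at room temperature with compound. Reaction started with 40 uM arachidonic acid, 30 min at room temperature. Hydroperoxide measured by Fe-xylenol orange, 573/405 nm absorbance ratio.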
DT40 TDP1 CPT – growth inhibition of DT40 Tdp1-/-;hTDP1 cells with camptothecin (screen for TDP1 inhibitors) | chicken DT40 Tdp1-/-;hTDP1 cells + 20 nM CPT, ATP luminescence, 48 h | Potency, µM (top dose mostly 46.2 µM), usual class: inhibitors | 420,000 tested, 12% active | AID 686979; also: nearly all actives have a fitted effect of over 55% in size
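Chicken DT40 Tdp1-/- cells stably complemented with human TDP1 were seeded at 400 cells/well in medium containing 20 nM camptothecin, exposed to pin-transferred compounds, and grown at 37 °C for at least 48 hr. Viability was read as ATP luminescence.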
TDP1 cell noCPT – qHTS for Inhibitors of human tyrosyl-DNA phosphodiesterase 1 (TDP1): qHTS in cells in absence of CPT; 420,000 tested, 15% active; AID 686978, 2013; Potency, µM (titrated, usually from 46.2 µM), hits mostly inhibitors; DT40 Tdp1-/- hTDP1 cells, no CPT, ATP luminescence, 48 h; also: nearly all actives have a fitted effect of over 55% in size
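Chicken DT40 Tdp1-/- cells complemented with human TDP1, screened without camptothecin (DMSO vehicle only), 400 cells/well. Compounds pin-transferred, cells incubated at 37 °C for at least 48 hr. Growth read as ATP-dependent luminescence (CellTiter-Glo, 30 min at RT).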
Of the large screens only hits and unclear results are named; the others gave an inactive call. Unless noted, calls follow the shape of the dose curve; as a rule, active = well fitted curve in the direction sought with a large enough effect; inconclusive = small, poorly fitted or top-dose-only effect, or another doubt; inactive = no such curve, though single readings can be large; an effect the other way counts as inactive or inconclusive.

COc1cccc(C2c3c(-c4ccccc4O)n[nH]c3C(=O)N2CCc2ccc(OC)c(OC)c2)c1 (configuration not stated)	DT40 TDP1 CPT 15µM, TDP1 cell noCPT 18µM (no result: HT1080-NT tox, IL-1B inflam inh, HT1080 IDH1KD tx)
O=[N+]([O-])c1ccc(Sc2ccccn2)nc1	none
O=C(CCCN1C(=O)/C(=C\c2cccs2)SC1=S)Nc1ccccc1O	DT40 TDP1 CPT inconclusive, TDP1 cell noCPT inconclusive
CCOc1ncccc1C(=O)Nc1cccc(-c2nc3cccnc3s2)c1	DT40 TDP1 CPT inconclusive, TDP1 cell noCPT 13µM
CSc1ccc(-c2nnn(CC(=O)Nc3sc4c(c3C#N)CCC(C(C)(C)C)C4)n2)cc1 (configuration not stated)	ALOX12 inh inconclusive (no result: HT1080-NT tox, IL-1B inflam inh, HT1080 IDH1KD tx)
C/C(=N/Nc1ccc(S(N)(=O)=O)cc1[N+](=O)[O-])c1ccc(Cl)c(Cl)c1	none (no result: HT1080-NT tox, IL-1B inflam inh, HT1080 IDH1KD tx, DT40 TDP1 CPT, TDP1 cell noCPT)
O=C(NCC(=O)N(Cc1cccs1)C1(C(=O)NC2CCCCC2)CCCCC1)c1ccccc1	none (no result: HT1080-NT tox, IL-1B inflam inh, HT1080 IDH1KD tx, DT40 TDP1 CPT, TDP1 cell noCPT)
CCN(CC)C(=O)C1CCCN(c2ccc([N+](=O)[O-])cc2/C=N/NC(=O)c2ccccc2)C1 (configuration not stated)	TDP1 cell noCPT inconclusive
Cc1cc(Br)c(S(=O)(=O)NCc2ccncc2)cc1C	HT1080-NT tox inconclusive, HT1080 IDH1KD tx inconclusive, DT40 TDP1 CPT 5.8µM, TDP1 cell noCPT 7.3µM
O=C(Nc1cccc(-c2ccc(F)cc2)c1)C1CCCN1C(=O)C1CCOCC1 (configuration not stated)	none (no result: HT1080-NT tox, IL-1B inflam inh, HT1080 IDH1KD tx, DT40 TDP1 CPT, TDP1 cell noCPT)
O=C(Nc1nnc(SCc2ccc(F)cc2)s1)c1cccnc1Cl	none
COc1cc(S(=O)(=O)N2CCN(CCO)CC2)ccc1Br	none (no result: HT1080-NT tox, IL-1B inflam inh, HT1080 IDH1KD tx, DT40 TDP1 CPT, TDP1 cell noCPT)
O=C(NC1CCCC1)C(c1ccc(F)cc1)N(Cc1ccc(Cl)cc1)C(=O)CCl (configuration not stated)	IL-1B inflam inh -102, ALOX12 inh inconclusive, DT40 TDP1 CPT 3.3µM, TDP1 cell noCPT 4.1µM
O=C(NCc1ccccc1)C1CC(=O)N(c2ccc(OCC(=O)N3CCOCC3)cc2)C1 (configuration not stated)	none
COc1ccc(Nc2ncc(C(=O)N3CCN(Cc4ccccc4)CC3)c3ccccc23)cc1	IL-1B inflam inh -97, DT40 TDP1 CPT 18µM, TDP1 cell noCPT inconclusive
CN(C)S(=O)(=O)c1cccc(-c2csc(=Nc3ccccc3)n2CCCN2CCOCC2)c1	DT40 TDP1 CPT inconclusive, TDP1 cell noCPT inconclusive
Cc1cc(C)nc(N(C#N)CN2C(=O)c3ccccc3S2(=O)=O)n1	DT40 TDP1 CPT inconclusive, TDP1 cell noCPT 14.6µM
Cc1cc(OCc2ccc(C(=O)n3cccn3)o2)ccc1Cl	DT40 TDP1 CPT inconclusive, TDP1 cell noCPT inconclusive
CCC(C)NC(=O)CSc1nc(-c2ccco2)nc2ccccc12 (configuration not stated)	none (no result: HT1080-NT tox, IL-1B inflam inh, HT1080 IDH1KD tx, DT40 TDP1 CPT, TDP1 cell noCPT)
CCN(CC)C(=O)C1CCCN(c2ccc([N+](=O)[O-])cc2/C=N/NC(=O)c2cccc(O)c2)C1 (configuration not stated)	IL-1B inflam inh -60.6, DT40 TDP1 CPT inconclusive, TDP1 cell noCPT inconclusive
CCOc1cc(N2CCOCC2)c(OCC)cc1NC(=O)CN1CCC(Cc2ccccc2)CC1	IL-1B inflam inh inconclusive, DT40 TDP1 CPT 23.1µM, TDP1 cell noCPT inconclusive
CC(C)C[C@@H](CSc1ccccc1)N1CCN(CC(C)C)CCC1=O	DT40 TDP1 CPT 29µM, TDP1 cell noCPT 14µM
O=C1NC(Cc2ccc(O)cc2)c2nc3cc(F)ccc3c(=O)n2-c2ncccc21 (configuration not stated)	none
Cc1ccc(C(=O)c2cnc3ccccc3c2-c2ccccc2)cc1	DT40 TDP1 CPT inconclusive, TDP1 cell noCPT 23.1µM
Cc1nc(N2CCC(NC(=O)C3CCC3)CC2)cc(C(F)(F)F)n1	none (no result: HT1080-NT tox, IL-1B inflam inh, HT1080 IDH1KD tx, DT40 TDP1 CPT, TDP1 cell noCPT)
CCN1CC(CN(C)Cc2nc(-c3ccc(C(F)(F)F)cc3)no2)CC1=O (configuration not stated)	HT1080-NT tox inconclusive, DT40 TDP1 CPT inconclusive, TDP1 cell noCPT 18µM
CN(C)c1ccc(NC(=S)Nc2ccc3c(c2)c(=O)n(C)n3-c2ccc(C(C)(C)C)cc2)cc1	HT1080-NT tox inconclusive, HT1080 IDH1KD tx 18µM, ALOX12 inh inconclusive, DT40 TDP1 CPT 21µM, TDP1 cell noCPT 12µM
